Screening results as filed in PubChem.
This is a sample that favours compounds with a hit; in the whole collection about 4.8% have one here.
ssDAF-12 act: S. stercoralis DAF-12 activation, primary screen. HEK293 ssDAF-12/GRIP1 lit1-tk-luc reporter, luminescence; % of 3 µM dafachronic acid response. activation, % at 6.8 µM. hit rate 1% among 370,000;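 active means activation above the mean over all tested compounds plus 3 SD, cut at about 0.9% in these data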
hgDAF-12 ag: agonists of H. glycines DAF-12 nuclear receptor; HEK293 GAL4-hgDAF12 UAS-luciferase reporter, agonist luminescence; normalized to butyrate control; activation, % at 6.8 µM; hit rate 1.8% among 370,000;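 active means activation above a cutoff set at the mean of all screened compounds plus 3 SD, cut at about 10% in these data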
SMARCA2 act: activators of SMARCA2 function. activation, % at 9.1 µM. MG213 cells, MMTV-luciferase reporter, dexamethasone, overnight. hit rate 1% among 370,000. AID 652017; in the data active means activation above about 7.8%
hcDAF12 agonist: activators of H. contortus DAF-12 nuclear receptor. activation, % at 6.8 µM. hit rate 1.4% among 370,000. HEK293 hcDAF-12 lit1-tk-luc reporter, luminescence; 0% DMSO, 100% Δ7-dafachronic acid;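 active means activation above the mean of all tested compounds plus 3 SD, cut at about 5.5% in these data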
DAX1 inh-1: inhibitors of human orphan nuclear receptor DAX1 (NR0B1); hit rate 0.99% among 340,000; HEK293 Gal4-DAX1 luciferase reporter, luminescence; AID 504766; inhibition, % at 6.75 µM; P51843;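 active means inhibition above the mean over all tested compounds plus 3 SD, cut at about 4.2% in these data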;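 further: inhibition shows as a rise in luminescence from relieved DAX1 repression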
DAX1 inh-2: blocks DAX1 repression of SF-1 activated StAR promoter; HEK293T StAR-luciferase reporter, SF-1/DAX-1 repression relief; inhibition, % at 6.8 µM; hit rate 1.1% among 370,000; AID 652010;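 active means inhibition above the mean over all tested compounds plus 3 SD, cut at about 3.6% in these data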;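 further: higher inhibition means more luminescence from relief of DAX-1 repression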
LXR ag: activates human LXR-beta, counter-screen for hcDAF-12 agonists. shares compounds with hcDAF12 agonist. activation, % at 6.8 µM. HEK293 Gal4-LXR tk-luc reporter, luminescence, 24 h; normalized: DMSO 0%, positive control 100%. 3,400 tested, under 10 active;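 active means mean percent activation of the reporter above a cutoff set as the average over tested compounds plus their standard deviation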
Target sequence (P55055 whole entry, looked up, the tested form may be a part): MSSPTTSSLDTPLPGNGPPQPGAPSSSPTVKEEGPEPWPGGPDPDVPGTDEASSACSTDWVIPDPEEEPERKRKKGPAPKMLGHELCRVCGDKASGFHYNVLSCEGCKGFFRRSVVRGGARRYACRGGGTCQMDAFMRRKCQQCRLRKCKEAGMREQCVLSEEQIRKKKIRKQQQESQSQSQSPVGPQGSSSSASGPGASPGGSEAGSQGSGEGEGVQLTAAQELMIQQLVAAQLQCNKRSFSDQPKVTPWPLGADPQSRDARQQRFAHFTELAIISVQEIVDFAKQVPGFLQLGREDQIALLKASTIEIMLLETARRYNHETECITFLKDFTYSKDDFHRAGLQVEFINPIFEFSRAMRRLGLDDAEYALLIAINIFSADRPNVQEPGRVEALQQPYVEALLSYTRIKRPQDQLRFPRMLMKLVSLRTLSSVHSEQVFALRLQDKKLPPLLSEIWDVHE
hcDAF12 ag: hcDAF-12 agonism, confirmation assay; shares compounds with hcDAF12 agonist; HEK293 hcDAF-12 lit1-tk-luc reporter, luminescence; % of Δ7-dafachronic acid response; activation, % at 6.8 µM; hit rate 61% among 3,400; AID 743032;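 active means mean activation across triplicate tests above the threshold derived from the earlier primary screen, cut at about 5.5% in these data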
Of the large screens only hits and unclear results are named; the others gave an inactive call (follow-up assays come after a bar, where shown).

C/C(=N\Nc1nc(N2CCOCC2)nc(N2CCOCC2)n1)c1cccc([N+](=O)[O-])c1	none
O=C(NC(=S)Nc1ncc(Br)cc1Br)c1ccccc1	hcDAF12 agonist 8.0 | LXR ag inactive | hcDAF12 ag 8.7
CC(C)c1ccc(NC(=O)c2sccc2-n2cccc2)cc1	hgDAF-12 ag 12.0, hcDAF12 agonist 11.4 | LXR ag inactive | hcDAF12 ag 8.9
O=C1C=C(Nc2ccccc2)C(=O)c2ccccc21	hcDAF12 agonist 7.6 | LXR ag inactive | hcDAF12 ag 7.0
CC/C(=N/NC(=O)c1ccc2c(c1)OCO2)c1ccccc1O	ssDAF-12 act 1.1, hcDAF12 agonist 13.7, DAX1 inh-1 4.9 | LXR ag inactive | hcDAF12 ag inactive
CCOC(=O)c1[nH]c2ccccc2c1NC(=O)CC(C)(C)C	hcDAF12 agonist 6.8 | LXR ag inactive | hcDAF12 ag inactive
O=C(O)CSC(C(=O)Nc1ccc(C(F)(F)F)cc1)c1ccccc1 (stereo not given)	none
CCC(Oc1ccccc1)C(=O)Nc1ccccc1C(=O)N1CCCCC1 (stereo not given)	none
C=CCN1CCN(C(=O)c2oc3ccccc3c2C)CC1	hcDAF12 agonist 7.5 | LXR ag inactive | hcDAF12 ag inactive
COC(=O)c1ccc(CSc2nnc(C)n2N)o1	hcDAF12 agonist 15 | LXR ag inactive | hcDAF12 ag inactive
O=C(O)c1ccccc1C(=O)c1ccc2c(c1)CCC2	hcDAF12 agonist 6.9 | LXR ag inactive | hcDAF12 ag inactive
CN(C)c1cc(C(=O)N(C)c2ccccc2)ncn1	none (no result: DAX1 inh-1)
COC(=O)c1c(NC(=O)Cc2cccs2)sc(C)c1C	none
Cc1cc(O)c(C(=O)/C=C/c2ccc(Cl)cc2)c(=O)o1	hcDAF12 agonist 13.2 | LXR ag inactive | hcDAF12 ag inactive
COC(=O)C(C)Nc1cccc(Br)c1 (stereo not given)	none
COc1cccc(/C=N/n2c(=S)n(C)c3ccccc32)c1OC	none
COC(=O)c1ccccc1NC(=O)CN(c1c(C)cccc1C)S(C)(=O)=O	ssDAF-12 act 1.0, hgDAF-12 ag 11, hcDAF12 agonist 18 | LXR ag inactive | hcDAF12 ag inactive
Cc1sc2c(c1C)CN(CCN1CCOCC1)CN2C(=O)c1ccccc1	hcDAF12 agonist 9.6 | LXR ag inactive | hcDAF12 ag 6.0
Cc1nn(Cc2ccc(F)cc2)c(Cl)c1/C=N/NC(=O)c1ccccc1	none
Cc1occc1C(=O)NC1CCCc2ccccc21 (stereo not given)	none
O=C(NC(=S)Nc1nc2c(s1)CCCC2)c1ccccc1	ssDAF-12 act 1.0, hgDAF-12 ag 11, hcDAF12 agonist 12 | LXR ag inactive | hcDAF12 ag 16
CCCCC12CN3CCN(CC(C3)/C1=N\NC(=O)c1ccccc1N)C2	hgDAF-12 ag 11, hcDAF12 agonist 9.4 | LXR ag inactive | hcDAF12 ag inactive
Cc1nnc2sc(SCc3ccc(Cl)cc3)nn2c1=O	none
CC(=O)CSc1nc2ccccc2s1	none
Cc1cc(Nc2ccccc2)n(-c2ccc(Br)cc2)n1	none
O=S(=O)(c1ccc(Br)s1)N1CCC(c2nc3ccccc3o2)CC1	none (no result: DAX1 inh-1)
COc1cc(NC(=O)c2cc3c(=O)n(C)c4ccccc4c3n2C)cc(OC)c1OC	none
COC(=O)c1cc2c(c3c4cc(C)ccc4n(S(=O)(=O)c4ccc(OC)cc4)c13)C(=O)N(Cc1ccccc1OC)C2	none (no result: DAX1 inh-1)
Nc1nc2ncccc2cc1C(=O)C1=C(c2ccccc2)Cc2ccccc21	none (no result: DAX1 inh-1)
O=S(=O)([N-]c1nc2ccccc2nc1-[n+]1ccc(-c2ccncc2)cc1)c1ccccc1	hcDAF12 agonist 6.9 | LXR ag inactive | hcDAF12 ag inactive
O=C(NNc1ccccc1Br)C(=O)n1ccc2ccccc21	hcDAF12 agonist 7.6 | LXR ag inactive | hcDAF12 ag inactive
COC(=O)CCCNC(=O)c1ccc2oc(CCCc3ccccc3)nc2c1	none
O=S(=O)(c1ccc2ccccc2c1)N1CCNCC1	none (no result: ssDAF-12 act, hgDAF-12 ag, SMARCA2 act, hcDAF12 agonist, DAX1 inh-2)
CN(C)N=C1c2cc(S(=O)(=O)N3CCOCC3)ccc2-c2ccc(S(=O)(=O)N3CCOCC3)cc21	none
CCc1c(C)nc(SCC(=O)c2cccs2)c(C#N)c1C	hcDAF12 agonist 8.2 | LXR ag inactive | hcDAF12 ag 8.7
O=C(CSc1nnc(-c2ccccc2F)n1C1CC1)N1CCCC1	none
Cc1cc(OC(C)CCN2CCC(C(O)(c3ccccc3)c3ccccc3)CC2)ccc1Br (stereo not given)	hcDAF12 agonist 6.8 (no result: DAX1 inh-1) | LXR ag inactive | hcDAF12 ag inactive
N#C/C(=C/c1ccc(N2CCCCC2)cc1)c1cccc(F)c1	hcDAF12 agonist 8.8 | LXR ag inactive | hcDAF12 ag inactive
NS(=O)(=O)c1ccc(CCNC(=O)CSc2nc3ccsc3c(=O)n2CCCCCC(=O)O)cc1	none
Cn1c(SCC(=O)Nc2cccc(F)c2)nc2c([nH]c3ccccc32)c1=O	hcDAF12 agonist 6.7 | LXR ag inactive | hcDAF12 ag inactive
COCCNC(=S)NNc1ccccc1[N+](=O)[O-]	hcDAF12 agonist 8.7 | LXR ag inactive | hcDAF12 ag inactive
CCOC(=O)N=Nc1c(O)n(C)c2ccccc12	hcDAF12 agonist 7.3 | LXR ag inactive | hcDAF12 ag inactive
O=C(NCc1cccs1)C(NS(=O)(=O)c1cccc2nsnc12)c1ccccc1 (stereo not given)	hcDAF12 agonist 7.1 | LXR ag inactive | hcDAF12 ag inactive
O=C1OCC(CO)(CO)N=C1NNc1ccccc1Cl	hcDAF12 agonist 9.0 | LXR ag inactive | hcDAF12 ag inactive
Cc1nc2ccccc2nc1SCC(=O)c1ccccc1	hcDAF12 agonist 6.7 | LXR ag inactive | hcDAF12 ag inactive
Cc1cccc(NC(=O)c2c(O)c3ccccc3n(C)c2=O)c1	ssDAF-12 act 1.1, hcDAF12 agonist 7.5 | LXR ag inactive | hcDAF12 ag 12
Cn1c(NC(=S)Nc2ccccc2)nc2ccccc21	hgDAF-12 ag 11, hcDAF12 agonist 7.9 | LXR ag inactive | hcDAF12 ag inactive
CC(C)(C)NCc1cccn1-c1sc2c(c1C#N)CCCC2	none
C/C(CC(=O)Nc1ccc(Cl)c(C(F)(F)F)c1)=N\NC(=O)c1ccccc1O	ssDAF-12 act 1.4, hcDAF12 agonist 10 | LXR ag inactive | hcDAF12 ag inactive
COc1cccc(-c2nnc(Nc3nc4c(F)cccc4s3)o2)c1	hcDAF12 agonist 8.3 | LXR ag inactive | hcDAF12 ag 6.8
Cc1ccc(CSCCNC(=O)CSc2ccccc2)cc1	none
O=[N+]([O-])c1cccn2cc(-c3ccc(Br)cc3)nc12	none
